Where “and” joins values, the source holds several entries; their conditions need not be identical. Identical values can stand only once. Records with an inconclusive call do not appear. Where a structure was tested more than once in an assay, its records may differ in their call. Calls of active or inactive are those of the source. How the source made its calls: active means hit-call score of the fitted dose curve at least 0.9, where 1 is the maximum; inconclusive means response in the unintended direction; inactive means score below 0.9.

Chain of rat Peripheral-type Benzodiazepine Receptor (PBR), Tspo (gene 24230) (P16257 whole entry, looked up): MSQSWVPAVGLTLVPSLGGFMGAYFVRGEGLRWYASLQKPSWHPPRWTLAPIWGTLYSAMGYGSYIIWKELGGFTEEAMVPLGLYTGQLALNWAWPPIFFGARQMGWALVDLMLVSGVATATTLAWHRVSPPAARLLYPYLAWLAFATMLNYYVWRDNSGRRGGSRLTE

This experiment addresses rat Peripheral-type Benzodiazepine Receptor (PBR), Tspo (gene 24230) (UniProt P16257). As to the kind of experiment: NVS_MP_rPBR: NovaScreen (NVS) Membrane Protein Assay for rat Peripheral-type Benzodiazepine Receptor (PBR) (AID 2283335). As for the experimental part: NVS_MP_rPBR is a biochemical, single-readout assay that uses extracted gene-proteins from Rat kidney membranes in a tissue-based cell-free assay. Measurements were taken 1 hour after chemical dosing in a 48-well plate.NVS_MP_rPBR is one of one assay component(s) measured or calculated from the NVS_MP_rPBR assay. It is designed to make measurements of radioligand binding, a form of binding reporter, as detected with scintillation counting signals by Filter-based radiodetection technology.Data from the assay component NVS_MP_rPBR was analyzed into 1 assay endpoint. This assay endpoint, NVS_MP_rPBR, was analyzed in the positive analysis fitting direction relative to DMSO as the negative control and baseline of activity. Using a type of binding reporter, loss-of-signal activity can be used to understand changes in the binding as they relate to the gene Tspo. Furthermore, this assay endpoint can be referred to as a primary readout, because the performed assay has only produced 1 assay endpoint. To generalize the intended target to other relatable targets, this assay endpoint is annotated to the transporter intended target family, where the subfamily is cholesterol transporter.
Binding assays used specific radioligands (tritiated, iodinated) with non-radioactive competitive displacement ligands in agonist or antagonist protocols (as indicated) and various reference compounds and inhibitors to titrate specific binding to receptors and transporters. Most enzyme assays (CYPs, kinases, phosphatases, proteases, HDACs) used recombinant protein and specific substrates (fluorescence mostly, some colorimetric and radioactive) and inhibitors, followed by a biochemical separation of substrate and product. All assays for the biochemical HTS were initially run in duplicate at a single concentration (10 uM for CYP450 assays and 25 uM for all others). […] Each assay was run with positive and negative controls, and concurrent controls on every plate. The follow-up (secondary) screen tested active chemical-pairs in concentration series, as well as a few additional assays not tested in the primary screen, some selected negative inactives, and several cases re-run in the concentration series for confirmatory purposes.
As to `O=C(OCCOCCOC(=O)c1ccccc1)c1ccccc1`, the molecule was classed as inactive.
`CCCCCCCCCCCCc1ccccc1S(=O)(=O)O`: the AC50 was 6.37 µM (active).
As to `O=c1c(-c2ccc(O)cc2)coc2cc(O)ccc12`, the AC50 was 14 µM (active).
Take `CCCOc1sc(C(=O)N2CCC(c3cc(CN)ccc3F)CC2)c(C)c1Br`: the outcome was inactive.
Take `CCC(=C(c1ccc(O)cc1)c1ccc(OCCN(C)C)cc1)c1ccccc1`: the AC50 was 4.37 µM (active) and 3.09 µM (active); the call was inactive.
As to `CC[C@H](c1ccc(O)cc1)[C@@H](CC)c1ccc(O)cc1`, the AC50 is 822 nM (active) and 258 nM (active).
For the molecule `CC1=C(/C=C/C(C)=C/C=C/C(C)=C/C(=O)O)C(C)(C)CCC1`, the molecule was called inactive.
As to `Cc1oc(-c2ccccc2)nc1CCOc1ccc(C[C@H](Nc2ccccc2C(=O)c2ccccc2)C(=O)O)cc1`, the AC50 was 4.35 µM (active).
For the molecule `NC(=O)N1C(=O)C(C(=O)c2cc(Cl)cs2)c2cc(F)c(Cl)cc21` (stereo unspecified), the AC50 was 25 µM (active).
The same measure, in the same setting: in the case of `CCN(CC)CCNc1ccc(CNC=O)c2sc3ccc(OC)cc3c(=O)c12` it was 6.96 µM (active).

A word on the AC50: it is the concentration at which the activity in the assay is half-maximal.

These data come from PubChem BioAssay (EPA / NIEHS).
